Sampled rows, rich in hits. Any-hit rate of the full collection: about 3%.
TNF necrop inh: inhibitors of TNF-alpha induced necroptosis in Jurkat FADD-/- cells; Jurkat FADD-/- TNF necroptosis rescue, ATP luminescence, 24 h; 0 = TNF only, 100 = no-TNF cells; activation (protection from cell death), % at 10 µM; 220,000 tested, 0.068% active;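 active = activation, meaning protection from cell death, of at least 50% relative to plate controls; inactive = activation below 50%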;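 also: necroptosis triggered by 40 ng/mL TNF-alpha added together with compound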
14-3-3 Bad inh: disrupts binding of bovine 14-3-3 zeta to phospho-Bad peptide; P63103; TR-FRET 14-3-3zeta/Dy647-pBad peptide displacement, 1 h; inhibition, % at 21.7 µM; 220,000 tested, 0.71% active; AID 781;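 active = inhibition above about 70%, limit read from the data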;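 also: 0% = full 14-3-3 plus peptide FRET controls and 100% = background without 14-3-3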
Target sequence (P63103 whole entry, looked up): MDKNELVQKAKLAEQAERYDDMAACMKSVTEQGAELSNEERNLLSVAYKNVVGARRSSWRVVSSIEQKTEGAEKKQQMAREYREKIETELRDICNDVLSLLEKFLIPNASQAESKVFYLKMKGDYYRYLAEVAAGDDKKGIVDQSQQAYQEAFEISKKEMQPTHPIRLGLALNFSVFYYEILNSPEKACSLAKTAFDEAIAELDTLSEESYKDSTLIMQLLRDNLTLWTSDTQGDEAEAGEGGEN
Efa HMGR inh: blocks class II HMG-CoA reductase of Enterococcus faecalis; purified E. faecalis HMGR, NADPH absorbance 340 nm kinetic; 190,000 tested, 0.41% active; inhibition, % at 10 µM;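 active = inhibition above a set limit, the median over all tested compounds plus 3 SD, cut at about 9.5% in these data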;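 also: enzyme runs in reverse so mevalonate oxidation gives rising NADPH absorbance; 0% = complete reaction with DMSO and 100% = background rate lacking mevalonate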
Calpain2 inh: inhibitors of pig calpain II; purified calpain II, fluorogenic peptide substrate, 30 min; 220,000 tested, 0.37% active; inhibition, % at 16 µM;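 active = inhibition above about 50%, limit read from the data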
zVAD death inh: L929 zVAD cell death inhibition; L929 zVAD necroptosis rescue, ATP luminescence, 24 h; with zVAD 60 µM; viability rescue, % at 10 µM; 220,000 tested, 0.38% active;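 active = activation, scaled between plate controls, above about 75%, limit read from the data; inactive = activation under that limit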;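 also: 0% = zVAD with DMSO and 100% = DMSO alone without zVAD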
ROMK primary: modulators of human ROMK potassium channel. 130,000 tested, 2% active. B-score at 10 µM. AID 1918. Tet-inducible ROMK, thallium flux fluorescence; actives lie on both sides. P48048;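 active = signal ratio slope over the read window, or its plate-corrected B-score, at least 3 SD from the plate mean, either direction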;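 also: B-score of the F/F0 ratio slope over 7 to 12 s after thallium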
Target sequence (P48048 whole entry, looked up): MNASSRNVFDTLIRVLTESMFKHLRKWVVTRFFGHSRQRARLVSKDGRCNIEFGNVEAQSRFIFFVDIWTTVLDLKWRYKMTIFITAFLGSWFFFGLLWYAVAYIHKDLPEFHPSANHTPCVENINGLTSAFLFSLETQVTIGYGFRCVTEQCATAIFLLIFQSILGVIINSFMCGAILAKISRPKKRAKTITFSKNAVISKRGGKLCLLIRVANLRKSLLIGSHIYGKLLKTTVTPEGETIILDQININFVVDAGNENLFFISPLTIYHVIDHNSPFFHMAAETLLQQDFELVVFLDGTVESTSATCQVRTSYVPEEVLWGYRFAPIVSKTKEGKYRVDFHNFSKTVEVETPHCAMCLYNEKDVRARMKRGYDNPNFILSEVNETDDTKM
Active calls of the source: *; / = not tested or not shown; [ ] = dose if it differs, or a comment.

SMILES | TNF necrop inh | 14-3-3 Bad inh | Efa HMGR inh | Calpain2 inh | zVAD death inh | ROMK primary
CCOc1ccc(Nc2nnc(SCc3nc4ccccc4c(=O)[nH]3)s2)cc1 | 2 | 11 | / | 52* | 0 | /
Cc1ccc(C(c2nnnn2Cc2cccs2)N2CCN(Cc3ccc4c(c3)OCO4)CC2)cc1 (centres undefined) | 0 | 19 | 2 | 5 | 0 | -2.1*
CCOc1cc(N2CCOCC2)c(OCC)cc1NS(=O)(=O)c1ccc(Cl)s1 | -15 | 83* | -10 | -1 | 0 | /
COc1ccc(COC(=O)Nc2cc3c(C(F)(F)F)nn(C)c3s2)cc1 | -6 | -6 | 7 | 62* | 1 | /
Cc1ccc(NC(=O)CSc2ncn[nH]2)cc1S(=O)(=O)N1CCOCC1 | 0 | -3 | -1 | 1 | 1 | 0.17
CCN(CC)S(=O)(=O)c1cccc(NC(=O)CCSc2ccc(Cl)cc2)c1 | 2 | 1 | -1 | 22 | 49 | 0.2
Cc1ccc(SCC(=O)Nc2ccc(N3CCOCC3)cc2)c(C)c1 | 2 | -15 | -4 | -22 | 19 | -0.003
O=C(O)c1ccc(COc2ccccc2/C=C2/NC(=O)N(c3cccc(Cl)c3)C2=O)cc1 | 2 | -21 | 1 | -21 | 0 | /
COc1ccc(N2C(=O)[C@@H]3[C@H](C2=O)[C@H]2c4ccccc4C=CN2[C@@H]3C(C)=O)cc1 | 1 | 2 | 5 | -20 | / | -3.6*
CC(=O)Nc1ccc(S(=O)(=O)N2CCN(Cc3ccccc3[N+](=O)[O-])CC2)cc1 | 0 | -9 | 7 | -9 | 1 | -2.3
CC(C)(C)NC(=O)c1ccc2nsnc2c1 | 1 | 90*[fluorescence artefact?] | 2 | -2 | / | 0.17
O=c1cc2c(=O)oc3cc(O)c(O)oc3c2c(O)c1O | 2 | 89* | / | -4 | 0 | /
Cn1nc(C(F)(F)F)c2cc(NC(=O)OCc3ccc(F)cc3)sc21 | 2 | -1 | 4 | 90* | 0 | /
CC1CCCN(CCOCCOc2ccc(Cl)cc2Br)C1 (centres undefined) | -5 | 71* | -3 | -5 | 0 | -2.6
O=C(CN1CCOCC1)Nc1c2c(nc3ccccc13)N(Cc1ccccc1)CC2 | 1 | 77* | -2 | -196 | 1 | /
COc1cc(C)c(CNc2ccc(OC)c(OC)c2)cc1C | -2 | 80* | -4 | -11 | 0 | -0.74
N#C/C(=C\c1ccc(OC(F)F)cc1)C(=O)N1CCCCC1 | -2 | 0 | / | -16 | -1 | /
N#CC1=C(N)C(C#N)(C#N)C(c2cccnc2)C2CC(c3ccccc3)CC=C12 (centres undefined) | -3 | -18 | 5 | -72 | 0 | /
CCSc1nnc(NC(=O)c2ccc(Br)s2)s1 | -1 | 0 | -8 | -12 | 0 | /
O=C(CCn1c(=O)[nH]c2ccsc2c1=O)NCc1ccc(F)cc1 | 2 | -11 | -7 | 52* | 2 | 1.3
CCC1=NN2C(=N)/C(=C\c3cccn3-c3ccc(Br)cc3)C(=O)N=C2S1 | 0 | 79* | -6 | 0 | 2 | 1.1
COc1cccc(-c2c[nH]c(=O)[nH]c2=O)c1 | 0 | -2 | 4 | -24 | 5 | /
COCCn1c(C)cc(C(=O)COC(=O)CNC(=O)c2ccccc2)c1C | 1 | -14 | -9 | 59* | / | 0.15
Cc1ccc(Nc2ccc(S(=O)(=O)N3CCOCC3)cc2[N+](=O)[O-])cc1C | 3 | -4 | -2 | 9 | 0 | /
CCCn1c(=S)[nH]c2cc(C(=O)N3CCc4ccccc4C3)ccc2c1=O | 1 | 11 | -5 | 57* | 0 | -0.37
SMILES | TNF necrop inh | 14-3-3 Bad inh | Efa HMGR inh | Calpain2 inh | zVAD death inh | ROMK primary
COC(=O)Cn1c(=NC(=O)c2sc3ccccc3c2Cl)sc2cc(S(N)(=O)=O)ccc21 | 3 | 86*[fluorescence artefact?] | 0 | 4 | 1 | -0.22
CNC(=O)c1nnn(Cc2ccccc2)c1NC(=O)C(F)(F)F | 1 | 77* | -5 | -31 | 2 | -0.22
COc1ccccc1NC(=O)c1ccc(NC(=O)COC(=O)CCC2CCCC2)cc1 | 4 | 0 | -3 | 16 | 2 | /
CC(C)c1ccc(C2NC(=S)NC3=C2C(=O)CC(C)(C)C3)cc1 (centres undefined) | 0 | 4 | -7 | 4 | 2 | /
O=[N+]([O-])c1ccc(S(=O)(=O)NCCc2ccncc2)cc1 | 0 | 6 | -6 | 5 | 2 | -0.093
Cc1nc2ccc(NC3=NCCCCC3)cc2s1 | -2 | 79* | -7 | 5 | 0 | /
COc1cc(/C=N/NC(N)=O)ccc1OCC(=O)Nc1cc(C)c(C)cc1Br | 0 | 36 | -1 | -24 | 4 | -0.0047
Cc1c(C(=O)N2CCCC2)sc(NC(=O)c2ccccc2)c1C#N | -1 | 78*[fluorescence artefact?] | 0 | -1 | 0 | /
COCCn1nnnc1C(c1ccc(Cl)cc1)N1CCSCC1 (centres undefined) | 2 | 75* | -1 | 20 | 1 | /
CNC(=O)CSc1nnc(-c2ccccc2)n1C | 0 | -6 | 0 | 0 | 1 | -2.6
COc1ccccc1NC(=O)Cn1c2ccccc2c2nc3n(c(=O)c21)CCS3 | 1 | 9 | -7 | -11 | 1 | -0.69
COc1ccc(CN2C(=O)c3ccccc3C2=O)cc1C(=O)OC(C)C(=O)NC(N)=O (centres undefined) | 1 | 0 | -1 | 13 | 0 | -0.42
O=C(COC(=O)CC12CC3CC(CC(C3)C1)C2)Nc1cccnc1Cl | 1 | 1 | -3 | 59* | 2 | 0.91
C/C(Cc1ccccc1)=N\NC(=O)CNC(=O)COc1cccc(C)c1 | 2 | -1 | / | -14 | 1 | /
COCCn1c(CN2CCN(C)CC2)nc2c1c(=O)n(C)c(=O)n2C | 1 | -2 | 2 | 85* | 1 | /
CN1CCC(N(C)CC(=O)Nc2ccccc2N2CCOCC2)CC1 | 0 | 79* | -8 | 23 | 1 | 0.15
c1ccc2c(-c3nc4ncccc4o3)cccc2c1 | -5 | 10 | -4 | -498 | 1 | /
Cc1ccc(C2(C)NC(=O)N(CC(=O)Nc3c(C)n(C)n(-c4ccccc4)c3=O)C2=O)cc1 (centres undefined) | 0 | 4 | 13* | -15 | 1 | /
Cc1ccccc1Nc1nnc(SCc2nc3ccccc3c(=O)[nH]2)s1 | -1 | -1 | 14* | 5 | 1 | 0.62
CCCSc1cc(NCCOC(=O)CCC)c([N+](=O)[O-])c2nonc12 | -7 | -17 | 1 | 0 | 0 | /
COc1ccc(CN(C(=O)c2ccc(-c3ccccc3)[nH]2)C(C(=O)NCC2CCCO2)c2ccc(C)o2)cc1 (centres undefined) | -7 | 63 | -3 | -22 | 0 | /
COc1cccc(C(=O)c2c(C)c(CCC#N)n3ccccc23)c1 | -2 | -3 | 2 | 31 | 0 | -0.46
COc1ccc(N2CCN(C(=O)c3cccnc3)CC2)c([N+](=O)[O-])c1 | 0 | -9 | -4 | -23 | 0 | 0.11
